# Measured values taken from PMC11006913.
# Changes are numbered by the printed parent chain.
# Legend:
# Assay in all cases: PBM; 200 nM protein, PBS
# Details in all cases: dsDNA, one strand shown
# SIX6 [1] = molecular target: T1, SIX6 (Homo sapiens, UniProt O95475 114-200, L167I)
# T1 sequence: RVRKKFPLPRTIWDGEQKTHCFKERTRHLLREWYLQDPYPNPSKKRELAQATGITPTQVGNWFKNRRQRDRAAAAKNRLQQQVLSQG
# SIX6 [2] = molecular target: T2, SIX6 (Homo sapiens, UniProt O95475 114-200, L143V)
# T2 sequence: T1 sequence with L30V, I54L
# SIX6 [3] = molecular target: T3, SIX6 (Homo sapiens, UniProt O95475 114-200, H141N)
# T3 sequence: T1 sequence with H28N, I54L
# SIX6 [4] = molecular target: T4, SIX6 (Homo sapiens, UniProt O95475 114-200, T165P)
# T4 sequence: T1 sequence with T52P, I54L
# SIX6 [5] = molecular target: T5, SIX6 (Homo sapiens, UniProt O95475 114-200, L167M)
# T5 sequence: T1 sequence with I54M
# SIX6 [6] = molecular target: T6, SIX6 (Homo sapiens, UniProt O95475 114-200, L143M)
# T6 sequence: T1 sequence with L30M, I54L
# SIX6 [7] = molecular target: T7, SIX6 (Homo sapiens, UniProt O95475 114-200, L143I)
# T7 sequence: T1 sequence with L30I, I54L
# SIX6 [8] = molecular target: T8, SIX6 (Homo sapiens, UniProt O95475 114-200, T165G)
# T8 sequence: T1 sequence with T52G, I54L
# SIX6 [9] = molecular target: T9, SIX6 (Homo sapiens, UniProt O95475 114-200, T139Q)
# T9 sequence: T1 sequence with T26Q, I54L
# SIX6 [10] = molecular target: T10, SIX6 (Homo sapiens, UniProt O95475 114-200, T165A)
# T10 sequence: T1 sequence with T52A, I54L
# SIX6 [11] = molecular target: T11, SIX6 (Homo sapiens, UniProt O95475 114-200, L167V)
# T11 sequence: T1 sequence with I54V
# SIX6 [12] = molecular target: T12, SIX6 (Homo sapiens, UniProt O95475 114-200)
# T12 sequence: T1 sequence with I54L
# SIX6 [13] = molecular target: T13, SIX6 (Homo sapiens, UniProt O95475 114-200, T165I)
# T13 sequence: T1 sequence with T52I, I54L
Sequence,binding signal (SIX6 [1]),binding signal (SIX6 [2]),binding signal (SIX6 [3]),binding signal (SIX6 [4]),binding signal (SIX6 [5]),binding signal (SIX6 [6]),binding signal (SIX6 [7]),binding signal (SIX6 [8]),binding signal (SIX6 [9]),binding signal (SIX6 [10]),binding signal (SIX6 [11]),binding signal (SIX6 [12]),binding signal (SIX6 [13])
GATGATAC,"11.4 upbm affinity estimate (log intensity, higher = more binding, comparable within an allelic series)","10.4 upbm affinity estimate (log intensity, higher = more binding, comparable within an allelic series)","11.3 upbm affinity estimate (log intensity, higher = more binding, comparable within an allelic series)","9.55 upbm affinity estimate (log intensity, higher = more binding, comparable within an allelic series)","10.7 upbm affinity estimate (log intensity, higher = more binding, comparable within an allelic series)","11.1 upbm affinity estimate (log intensity, higher = more binding, comparable within an allelic series)","10.5 upbm affinity estimate (log intensity, higher = more binding, comparable within an allelic series)","11.4 upbm affinity estimate (log intensity, higher = more binding, comparable within an allelic series)","11.3 upbm affinity estimate (log intensity, higher = more binding, comparable within an allelic series)","11.2 upbm affinity estimate (log intensity, higher = more binding, comparable within an allelic series)","11.2 upbm affinity estimate (log intensity, higher = more binding, comparable within an allelic series)","11.1 upbm affinity estimate (log intensity, higher = more binding, comparable within an allelic series)","11.1 upbm affinity estimate (log intensity, higher = more binding, comparable within an allelic series)"
AGTATCAC,"11.3 upbm affinity estimate (log intensity, higher = more binding, comparable within an allelic series)","10.3 upbm affinity estimate (log intensity, higher = more binding, comparable within an allelic series)","11.2 upbm affinity estimate (log intensity, higher = more binding, comparable within an allelic series)","9.74 upbm affinity estimate (log intensity, higher = more binding, comparable within an allelic series)","10.6 upbm affinity estimate (log intensity, higher = more binding, comparable within an allelic series)","11 upbm affinity estimate (log intensity, higher = more binding, comparable within an allelic series)","10.3 upbm affinity estimate (log intensity, higher = more binding, comparable within an allelic series)","11.3 upbm affinity estimate (log intensity, higher = more binding, comparable within an allelic series)","11.3 upbm affinity estimate (log intensity, higher = more binding, comparable within an allelic series)","11.3 upbm affinity estimate (log intensity, higher = more binding, comparable within an allelic series)","11 upbm affinity estimate (log intensity, higher = more binding, comparable within an allelic series)","11 upbm affinity estimate (log intensity, higher = more binding, comparable within an allelic series)","11 upbm affinity estimate (log intensity, higher = more binding, comparable within an allelic series)"
CCAGTGCG,"8.98 upbm affinity estimate (log intensity, higher = more binding, comparable within an allelic series)","8.96 upbm affinity estimate (log intensity, higher = more binding, comparable within an allelic series)","9 upbm affinity estimate (log intensity, higher = more binding, comparable within an allelic series)","9.02 upbm affinity estimate (log intensity, higher = more binding, comparable within an allelic series)","8.94 upbm affinity estimate (log intensity, higher = more binding, comparable within an allelic series)","8.99 upbm affinity estimate (log intensity, higher = more binding, comparable within an allelic series)","9.05 upbm affinity estimate (log intensity, higher = more binding, comparable within an allelic series)","9.12 upbm affinity estimate (log intensity, higher = more binding, comparable within an allelic series)","9.15 upbm affinity estimate (log intensity, higher = more binding, comparable within an allelic series)","9.01 upbm affinity estimate (log intensity, higher = more binding, comparable within an allelic series)","9.07 upbm affinity estimate (log intensity, higher = more binding, comparable within an allelic series)","9.01 upbm affinity estimate (log intensity, higher = more binding, comparable within an allelic series)","8.95 upbm affinity estimate (log intensity, higher = more binding, comparable within an allelic series)"
GGCGCCCA,"8.76 upbm affinity estimate (log intensity, higher = more binding, comparable within an allelic series)","8.78 upbm affinity estimate (log intensity, higher = more binding, comparable within an allelic series)","8.67 upbm affinity estimate (log intensity, higher = more binding, comparable within an allelic series)","8.95 upbm affinity estimate (log intensity, higher = more binding, comparable within an allelic series)","8.83 upbm affinity estimate (log intensity, higher = more binding, comparable within an allelic series)","8.75 upbm affinity estimate (log intensity, higher = more binding, comparable within an allelic series)","8.8 upbm affinity estimate (log intensity, higher = more binding, comparable within an allelic series)","8.82 upbm affinity estimate (log intensity, higher = more binding, comparable within an allelic series)","8.81 upbm affinity estimate (log intensity, higher = more binding, comparable within an allelic series)","8.62 upbm affinity estimate (log intensity, higher = more binding, comparable within an allelic series)","8.78 upbm affinity estimate (log intensity, higher = more binding, comparable within an allelic series)","8.71 upbm affinity estimate (log intensity, higher = more binding, comparable within an allelic series)","8.73 upbm affinity estimate (log intensity, higher = more binding, comparable within an allelic series)"
CAGGACCG,"9.24 upbm affinity estimate (log intensity, higher = more binding, comparable within an allelic series)","9.05 upbm affinity estimate (log intensity, higher = more binding, comparable within an allelic series)","9.24 upbm affinity estimate (log intensity, higher = more binding, comparable within an allelic series)","9.18 upbm affinity estimate (log intensity, higher = more binding, comparable within an allelic series)","9.01 upbm affinity estimate (log intensity, higher = more binding, comparable within an allelic series)","9.2 upbm affinity estimate (log intensity, higher = more binding, comparable within an allelic series)","9.14 upbm affinity estimate (log intensity, higher = more binding, comparable within an allelic series)","9.28 upbm affinity estimate (log intensity, higher = more binding, comparable within an allelic series)","9.23 upbm affinity estimate (log intensity, higher = more binding, comparable within an allelic series)","9.16 upbm affinity estimate (log intensity, higher = more binding, comparable within an allelic series)","9.19 upbm affinity estimate (log intensity, higher = more binding, comparable within an allelic series)","9.17 upbm affinity estimate (log intensity, higher = more binding, comparable within an allelic series)","9.13 upbm affinity estimate (log intensity, higher = more binding, comparable within an allelic series)"
ATGATATC,"11.4 upbm affinity estimate (log intensity, higher = more binding, comparable within an allelic series)","10.5 upbm affinity estimate (log intensity, higher = more binding, comparable within an allelic series)","11.5 upbm affinity estimate (log intensity, higher = more binding, comparable within an allelic series)","9.88 upbm affinity estimate (log intensity, higher = more binding, comparable within an allelic series)","10.9 upbm affinity estimate (log intensity, higher = more binding, comparable within an allelic series)","11.2 upbm affinity estimate (log intensity, higher = more binding, comparable within an allelic series)","10.6 upbm affinity estimate (log intensity, higher = more binding, comparable within an allelic series)","11.6 upbm affinity estimate (log intensity, higher = more binding, comparable within an allelic series)","11.5 upbm affinity estimate (log intensity, higher = more binding, comparable within an allelic series)","11.4 upbm affinity estimate (log intensity, higher = more binding, comparable within an allelic series)","11.4 upbm affinity estimate (log intensity, higher = more binding, comparable within an allelic series)","11.3 upbm affinity estimate (log intensity, higher = more binding, comparable within an allelic series)","11.2 upbm affinity estimate (log intensity, higher = more binding, comparable within an allelic series)"
